Legend:
[1] = biological target: Death-associated protein kinase 1 (Homo sapiens) (UniProt P53355); conditions: at 10 µM
[2] = biological target: Death-associated protein kinase 2 (Homo sapiens) (UniProt Q9UIK4); conditions: at 1 µM
[3] = biological target: Death-associated protein kinase 2 (Homo sapiens) (UniProt Q9UIK4); conditions: at 10 µM
[4] = biological target: T1, Serine/threonine-protein kinase DCLK2 (Homo sapiens) (UniProt Q8N568); conditions: at 1 µM
T1 sequence (whole entry): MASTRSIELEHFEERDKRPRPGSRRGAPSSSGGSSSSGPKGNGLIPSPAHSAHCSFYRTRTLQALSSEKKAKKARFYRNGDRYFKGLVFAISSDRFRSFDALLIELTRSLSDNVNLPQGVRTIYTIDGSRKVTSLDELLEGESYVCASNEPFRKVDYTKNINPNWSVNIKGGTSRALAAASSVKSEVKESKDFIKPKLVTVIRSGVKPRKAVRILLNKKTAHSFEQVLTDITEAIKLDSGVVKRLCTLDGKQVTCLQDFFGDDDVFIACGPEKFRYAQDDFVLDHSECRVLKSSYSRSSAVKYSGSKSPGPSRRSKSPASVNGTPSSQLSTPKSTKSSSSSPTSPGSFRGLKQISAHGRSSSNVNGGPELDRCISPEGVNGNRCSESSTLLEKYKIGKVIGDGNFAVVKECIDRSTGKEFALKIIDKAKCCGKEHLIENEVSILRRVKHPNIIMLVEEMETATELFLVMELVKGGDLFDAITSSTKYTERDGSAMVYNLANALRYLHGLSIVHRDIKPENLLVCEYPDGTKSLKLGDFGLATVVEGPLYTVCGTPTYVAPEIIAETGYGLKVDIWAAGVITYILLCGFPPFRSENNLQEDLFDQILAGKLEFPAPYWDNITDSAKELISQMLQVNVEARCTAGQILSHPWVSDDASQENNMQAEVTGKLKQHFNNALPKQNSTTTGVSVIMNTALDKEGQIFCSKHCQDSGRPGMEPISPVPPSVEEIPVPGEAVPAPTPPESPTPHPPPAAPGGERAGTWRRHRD

[5] = biological target: T1, Serine/threonine-protein kinase DCLK2 (Homo sapiens); conditions: at 10 µM
[6] = biological target: T2, Discoidin domain-containing receptor 2 (Homo sapiens) (UniProt Q16832); conditions: at 1 µM
T2 sequence (whole entry): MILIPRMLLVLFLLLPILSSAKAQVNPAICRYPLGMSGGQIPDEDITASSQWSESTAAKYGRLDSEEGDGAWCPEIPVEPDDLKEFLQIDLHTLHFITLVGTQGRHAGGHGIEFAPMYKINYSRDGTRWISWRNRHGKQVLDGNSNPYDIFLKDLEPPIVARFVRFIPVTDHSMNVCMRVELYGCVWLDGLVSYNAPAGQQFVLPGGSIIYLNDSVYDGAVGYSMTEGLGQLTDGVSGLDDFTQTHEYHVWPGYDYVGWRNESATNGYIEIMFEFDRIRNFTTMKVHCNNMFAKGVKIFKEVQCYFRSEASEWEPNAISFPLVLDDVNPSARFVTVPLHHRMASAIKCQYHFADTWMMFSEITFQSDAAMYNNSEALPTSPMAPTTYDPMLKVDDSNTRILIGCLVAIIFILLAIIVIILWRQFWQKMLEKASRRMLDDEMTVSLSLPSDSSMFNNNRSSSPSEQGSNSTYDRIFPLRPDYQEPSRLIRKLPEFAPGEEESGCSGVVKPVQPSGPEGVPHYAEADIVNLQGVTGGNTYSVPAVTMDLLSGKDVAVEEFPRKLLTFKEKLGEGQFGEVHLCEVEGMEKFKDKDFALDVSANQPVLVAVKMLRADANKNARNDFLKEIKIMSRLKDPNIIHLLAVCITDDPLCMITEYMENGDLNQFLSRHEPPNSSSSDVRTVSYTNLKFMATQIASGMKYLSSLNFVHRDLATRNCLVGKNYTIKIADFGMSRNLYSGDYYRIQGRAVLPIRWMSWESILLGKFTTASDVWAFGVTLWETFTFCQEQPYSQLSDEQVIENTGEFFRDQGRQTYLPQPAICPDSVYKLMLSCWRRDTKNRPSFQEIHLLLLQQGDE

[7] = biological target: T2, Discoidin domain-containing receptor 2 (Homo sapiens); conditions: at 10 µM
[8] = biological target: T3, Myotonin-protein kinase (Homo sapiens) (UniProt Q09013); conditions: at 1 µM
T3 sequence (whole entry): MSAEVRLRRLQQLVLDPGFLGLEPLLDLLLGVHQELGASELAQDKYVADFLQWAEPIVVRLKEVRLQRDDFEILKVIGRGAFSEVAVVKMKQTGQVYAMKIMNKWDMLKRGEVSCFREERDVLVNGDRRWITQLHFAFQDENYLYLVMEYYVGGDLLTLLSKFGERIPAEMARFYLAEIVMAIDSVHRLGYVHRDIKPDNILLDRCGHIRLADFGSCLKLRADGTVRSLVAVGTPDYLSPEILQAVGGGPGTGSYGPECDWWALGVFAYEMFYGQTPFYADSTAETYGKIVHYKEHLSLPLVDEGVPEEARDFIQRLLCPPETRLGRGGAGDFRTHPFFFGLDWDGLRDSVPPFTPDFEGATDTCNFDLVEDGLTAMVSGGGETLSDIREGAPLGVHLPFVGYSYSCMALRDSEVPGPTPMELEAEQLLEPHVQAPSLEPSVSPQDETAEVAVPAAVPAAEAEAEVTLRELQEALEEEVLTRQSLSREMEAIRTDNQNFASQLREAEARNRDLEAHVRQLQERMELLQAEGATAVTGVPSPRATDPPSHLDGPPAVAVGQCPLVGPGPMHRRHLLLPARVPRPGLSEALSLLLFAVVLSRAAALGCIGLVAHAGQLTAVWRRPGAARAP

[9] = biological target: T3, Myotonin-protein kinase (Homo sapiens); conditions: at 10 µM
[10] = biological target: T4, Serine/threonine-protein kinase 17A (Homo sapiens) (UniProt Q9UEE5); conditions: at 1 µM
T4 sequence (whole entry): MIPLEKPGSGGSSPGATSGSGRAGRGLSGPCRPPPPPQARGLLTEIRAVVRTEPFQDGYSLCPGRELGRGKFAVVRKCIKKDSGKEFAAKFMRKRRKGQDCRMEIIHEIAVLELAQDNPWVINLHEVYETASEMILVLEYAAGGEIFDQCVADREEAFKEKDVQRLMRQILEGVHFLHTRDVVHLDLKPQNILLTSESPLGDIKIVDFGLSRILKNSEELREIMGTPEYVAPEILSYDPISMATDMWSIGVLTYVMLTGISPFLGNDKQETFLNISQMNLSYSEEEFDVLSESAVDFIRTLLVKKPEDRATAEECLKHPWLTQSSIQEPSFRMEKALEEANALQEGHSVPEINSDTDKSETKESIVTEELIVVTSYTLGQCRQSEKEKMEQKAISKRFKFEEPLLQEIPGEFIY

[11] = biological target: T4, Serine/threonine-protein kinase 17A (Homo sapiens); conditions: at 10 µM
[12] = biological target: T5, Dual specificity tyrosine-phosphorylation-regulated kinase 2 (Homo sapiens) (UniProt Q92630); conditions: at 1 µM
T5 sequence (whole entry): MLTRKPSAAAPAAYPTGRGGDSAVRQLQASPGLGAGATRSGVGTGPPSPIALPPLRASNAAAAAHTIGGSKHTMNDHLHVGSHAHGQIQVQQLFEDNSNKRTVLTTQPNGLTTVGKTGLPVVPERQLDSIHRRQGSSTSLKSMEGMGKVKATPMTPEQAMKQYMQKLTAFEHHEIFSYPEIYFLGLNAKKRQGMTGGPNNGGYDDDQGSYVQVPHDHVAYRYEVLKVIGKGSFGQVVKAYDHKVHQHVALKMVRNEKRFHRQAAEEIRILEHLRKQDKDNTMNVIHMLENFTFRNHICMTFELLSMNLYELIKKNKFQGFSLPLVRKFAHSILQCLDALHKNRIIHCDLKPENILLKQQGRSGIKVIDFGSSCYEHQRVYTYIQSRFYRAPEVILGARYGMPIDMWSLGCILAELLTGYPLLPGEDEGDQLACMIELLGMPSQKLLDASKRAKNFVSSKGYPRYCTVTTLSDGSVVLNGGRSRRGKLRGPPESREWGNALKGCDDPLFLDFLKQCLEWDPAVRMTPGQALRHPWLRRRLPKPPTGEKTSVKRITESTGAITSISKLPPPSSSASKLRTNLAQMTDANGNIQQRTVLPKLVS

[13] = biological target: T5, Dual specificity tyrosine-phosphorylation-regulated kinase 2 (Homo sapiens); conditions: at 10 µM
[14] = biological target: T6, Ephrin type-A receptor 1 (Homo sapiens) (UniProt P21709); conditions: at 1 µM
T6 sequence (whole entry): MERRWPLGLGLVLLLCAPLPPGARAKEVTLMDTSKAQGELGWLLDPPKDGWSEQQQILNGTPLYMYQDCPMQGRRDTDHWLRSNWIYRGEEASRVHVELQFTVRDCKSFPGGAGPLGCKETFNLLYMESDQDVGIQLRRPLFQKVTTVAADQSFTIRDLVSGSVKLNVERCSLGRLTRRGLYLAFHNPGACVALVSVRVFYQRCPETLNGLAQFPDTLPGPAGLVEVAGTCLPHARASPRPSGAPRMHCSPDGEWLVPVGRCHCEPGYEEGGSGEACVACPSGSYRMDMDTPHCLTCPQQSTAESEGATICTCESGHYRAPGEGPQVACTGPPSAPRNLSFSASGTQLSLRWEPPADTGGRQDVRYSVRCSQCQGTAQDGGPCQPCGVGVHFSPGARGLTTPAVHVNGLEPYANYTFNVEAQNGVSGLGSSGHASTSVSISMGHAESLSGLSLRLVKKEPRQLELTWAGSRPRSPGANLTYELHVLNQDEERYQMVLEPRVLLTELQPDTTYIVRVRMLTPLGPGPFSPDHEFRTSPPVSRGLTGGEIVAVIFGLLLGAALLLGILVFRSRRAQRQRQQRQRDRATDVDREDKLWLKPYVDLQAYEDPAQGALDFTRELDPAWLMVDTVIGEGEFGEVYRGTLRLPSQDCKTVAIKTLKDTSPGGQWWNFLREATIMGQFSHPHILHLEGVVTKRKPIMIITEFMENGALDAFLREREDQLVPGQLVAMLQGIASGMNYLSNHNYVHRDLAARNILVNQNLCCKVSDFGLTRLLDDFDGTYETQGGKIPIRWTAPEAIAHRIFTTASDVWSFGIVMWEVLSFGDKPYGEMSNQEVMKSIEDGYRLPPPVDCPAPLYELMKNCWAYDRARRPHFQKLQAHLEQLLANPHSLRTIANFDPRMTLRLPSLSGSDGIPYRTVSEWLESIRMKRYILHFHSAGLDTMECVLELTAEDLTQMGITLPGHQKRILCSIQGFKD

[15] = biological target: T6, Ephrin type-A receptor 1 (Homo sapiens); conditions: at 10 µM
[16] = biological target: Ephrin type-A receptor 2 (Homo sapiens) (UniProt P29317); conditions: at 1 µM
[17] = biological target: Ephrin type-A receptor 2 (Homo sapiens) (UniProt P29317); conditions: at 10 µM
[18] = biological target: T7, Ephrin type-A receptor 3 (Homo sapiens) (UniProt P29320); conditions: at 1 µM
T7 sequence (whole entry): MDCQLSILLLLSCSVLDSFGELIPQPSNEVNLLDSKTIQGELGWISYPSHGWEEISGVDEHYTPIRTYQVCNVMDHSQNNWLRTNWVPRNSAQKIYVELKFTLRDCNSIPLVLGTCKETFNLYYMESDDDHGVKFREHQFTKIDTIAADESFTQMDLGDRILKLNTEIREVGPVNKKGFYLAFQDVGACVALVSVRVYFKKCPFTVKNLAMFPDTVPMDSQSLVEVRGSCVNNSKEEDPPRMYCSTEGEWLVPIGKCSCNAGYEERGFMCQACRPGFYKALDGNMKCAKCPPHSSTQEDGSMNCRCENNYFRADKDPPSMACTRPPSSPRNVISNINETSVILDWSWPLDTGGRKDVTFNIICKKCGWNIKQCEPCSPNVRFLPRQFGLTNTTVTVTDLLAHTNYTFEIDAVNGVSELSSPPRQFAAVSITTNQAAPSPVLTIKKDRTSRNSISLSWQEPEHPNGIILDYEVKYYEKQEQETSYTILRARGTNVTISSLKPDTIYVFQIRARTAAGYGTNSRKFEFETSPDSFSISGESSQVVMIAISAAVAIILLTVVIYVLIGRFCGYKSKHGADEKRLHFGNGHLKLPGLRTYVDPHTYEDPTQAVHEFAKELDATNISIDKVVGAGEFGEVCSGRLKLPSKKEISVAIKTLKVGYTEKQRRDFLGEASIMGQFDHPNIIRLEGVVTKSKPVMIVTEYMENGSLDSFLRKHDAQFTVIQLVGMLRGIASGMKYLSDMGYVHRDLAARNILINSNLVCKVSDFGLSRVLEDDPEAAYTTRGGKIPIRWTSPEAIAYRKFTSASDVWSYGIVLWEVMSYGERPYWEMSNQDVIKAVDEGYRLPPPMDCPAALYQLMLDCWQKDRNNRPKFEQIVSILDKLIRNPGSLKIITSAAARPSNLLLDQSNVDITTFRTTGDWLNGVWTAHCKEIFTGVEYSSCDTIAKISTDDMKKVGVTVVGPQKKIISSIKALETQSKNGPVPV

[19] = biological target: Epidermal growth factor receptor (Homo sapiens) (UniProt P00533); conditions: at 1 µM
[20] = biological target: Epidermal growth factor receptor (Homo sapiens) (UniProt P00533); conditions: at 10 µM

Chain of Ephrin type-A receptor 2 (Homo sapiens) (P29317 whole entry): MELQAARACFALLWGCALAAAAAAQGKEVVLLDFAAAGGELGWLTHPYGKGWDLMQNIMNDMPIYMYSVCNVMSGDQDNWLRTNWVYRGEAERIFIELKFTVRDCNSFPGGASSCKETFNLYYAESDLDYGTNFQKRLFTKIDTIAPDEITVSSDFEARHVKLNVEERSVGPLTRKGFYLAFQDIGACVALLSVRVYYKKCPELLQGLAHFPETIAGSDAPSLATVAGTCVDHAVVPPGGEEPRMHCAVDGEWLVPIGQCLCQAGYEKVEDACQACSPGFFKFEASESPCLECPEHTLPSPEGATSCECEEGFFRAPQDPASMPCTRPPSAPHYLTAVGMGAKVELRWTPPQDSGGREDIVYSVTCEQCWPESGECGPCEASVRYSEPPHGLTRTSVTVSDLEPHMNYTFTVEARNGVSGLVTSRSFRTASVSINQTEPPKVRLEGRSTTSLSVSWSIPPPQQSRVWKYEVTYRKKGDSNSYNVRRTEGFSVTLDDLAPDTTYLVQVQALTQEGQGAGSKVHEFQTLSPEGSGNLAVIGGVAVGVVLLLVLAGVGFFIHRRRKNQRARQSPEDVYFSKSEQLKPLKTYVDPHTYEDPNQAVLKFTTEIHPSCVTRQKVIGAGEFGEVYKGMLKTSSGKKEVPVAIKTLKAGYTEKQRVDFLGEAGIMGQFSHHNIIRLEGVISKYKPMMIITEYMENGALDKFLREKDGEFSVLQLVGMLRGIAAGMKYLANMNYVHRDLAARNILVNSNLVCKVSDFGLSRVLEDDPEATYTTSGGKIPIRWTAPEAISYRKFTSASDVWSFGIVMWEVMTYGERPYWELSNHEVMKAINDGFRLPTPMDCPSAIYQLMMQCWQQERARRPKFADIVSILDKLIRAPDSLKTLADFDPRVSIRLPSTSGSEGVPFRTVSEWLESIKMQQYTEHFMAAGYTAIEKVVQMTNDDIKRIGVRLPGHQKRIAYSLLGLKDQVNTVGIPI
Chain of Death-associated protein kinase 1 (Homo sapiens) (P53355 whole entry, looked up): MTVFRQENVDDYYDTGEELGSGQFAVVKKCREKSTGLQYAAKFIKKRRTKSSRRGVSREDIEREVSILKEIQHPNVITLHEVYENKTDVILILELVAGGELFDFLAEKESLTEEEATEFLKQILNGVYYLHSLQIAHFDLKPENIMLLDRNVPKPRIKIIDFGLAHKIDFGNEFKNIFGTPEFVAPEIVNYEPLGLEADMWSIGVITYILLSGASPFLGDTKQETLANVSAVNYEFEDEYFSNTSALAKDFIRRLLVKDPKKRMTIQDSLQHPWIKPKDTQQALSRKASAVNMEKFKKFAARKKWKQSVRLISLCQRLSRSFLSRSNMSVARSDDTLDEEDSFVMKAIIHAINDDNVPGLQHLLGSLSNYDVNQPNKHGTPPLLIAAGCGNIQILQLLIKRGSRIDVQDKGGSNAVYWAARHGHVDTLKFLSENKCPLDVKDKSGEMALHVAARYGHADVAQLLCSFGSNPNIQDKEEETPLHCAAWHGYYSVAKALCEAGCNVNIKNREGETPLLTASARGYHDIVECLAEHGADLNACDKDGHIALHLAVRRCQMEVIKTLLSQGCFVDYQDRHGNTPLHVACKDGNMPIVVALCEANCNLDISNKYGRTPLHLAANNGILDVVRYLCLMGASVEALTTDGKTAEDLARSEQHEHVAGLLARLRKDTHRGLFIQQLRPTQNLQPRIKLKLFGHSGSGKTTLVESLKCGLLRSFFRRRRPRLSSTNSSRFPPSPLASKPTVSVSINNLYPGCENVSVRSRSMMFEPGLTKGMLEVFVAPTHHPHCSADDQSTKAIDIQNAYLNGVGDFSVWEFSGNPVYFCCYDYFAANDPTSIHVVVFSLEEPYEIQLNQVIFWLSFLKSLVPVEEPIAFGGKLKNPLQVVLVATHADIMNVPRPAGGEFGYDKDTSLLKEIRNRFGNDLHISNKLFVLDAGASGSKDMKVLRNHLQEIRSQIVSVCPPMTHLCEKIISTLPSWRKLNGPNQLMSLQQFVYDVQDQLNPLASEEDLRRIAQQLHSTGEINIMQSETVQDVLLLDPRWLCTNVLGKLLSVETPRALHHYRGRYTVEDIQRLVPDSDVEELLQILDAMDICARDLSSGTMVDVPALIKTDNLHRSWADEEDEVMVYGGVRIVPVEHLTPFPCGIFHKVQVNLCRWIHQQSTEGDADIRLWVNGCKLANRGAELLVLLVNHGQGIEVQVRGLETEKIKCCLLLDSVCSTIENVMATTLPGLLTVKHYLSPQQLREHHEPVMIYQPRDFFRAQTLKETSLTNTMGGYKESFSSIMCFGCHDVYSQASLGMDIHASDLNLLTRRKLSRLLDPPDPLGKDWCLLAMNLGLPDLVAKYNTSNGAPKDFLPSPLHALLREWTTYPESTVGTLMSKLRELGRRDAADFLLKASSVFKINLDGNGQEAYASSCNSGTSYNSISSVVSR
Chain of Death-associated protein kinase 2 (Homo sapiens) (Q9UIK4 whole entry, looked up): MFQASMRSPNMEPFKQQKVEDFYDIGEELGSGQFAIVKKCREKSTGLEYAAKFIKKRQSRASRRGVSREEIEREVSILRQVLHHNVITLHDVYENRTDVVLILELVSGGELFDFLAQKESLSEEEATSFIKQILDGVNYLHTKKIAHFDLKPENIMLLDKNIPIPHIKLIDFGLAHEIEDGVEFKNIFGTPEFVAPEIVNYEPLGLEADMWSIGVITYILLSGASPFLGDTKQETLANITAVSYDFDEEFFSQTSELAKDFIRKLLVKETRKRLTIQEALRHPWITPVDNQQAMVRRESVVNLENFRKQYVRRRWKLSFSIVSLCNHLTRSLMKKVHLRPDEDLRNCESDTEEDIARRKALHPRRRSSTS
Chain of Epidermal growth factor receptor (Homo sapiens) (P00533 whole entry): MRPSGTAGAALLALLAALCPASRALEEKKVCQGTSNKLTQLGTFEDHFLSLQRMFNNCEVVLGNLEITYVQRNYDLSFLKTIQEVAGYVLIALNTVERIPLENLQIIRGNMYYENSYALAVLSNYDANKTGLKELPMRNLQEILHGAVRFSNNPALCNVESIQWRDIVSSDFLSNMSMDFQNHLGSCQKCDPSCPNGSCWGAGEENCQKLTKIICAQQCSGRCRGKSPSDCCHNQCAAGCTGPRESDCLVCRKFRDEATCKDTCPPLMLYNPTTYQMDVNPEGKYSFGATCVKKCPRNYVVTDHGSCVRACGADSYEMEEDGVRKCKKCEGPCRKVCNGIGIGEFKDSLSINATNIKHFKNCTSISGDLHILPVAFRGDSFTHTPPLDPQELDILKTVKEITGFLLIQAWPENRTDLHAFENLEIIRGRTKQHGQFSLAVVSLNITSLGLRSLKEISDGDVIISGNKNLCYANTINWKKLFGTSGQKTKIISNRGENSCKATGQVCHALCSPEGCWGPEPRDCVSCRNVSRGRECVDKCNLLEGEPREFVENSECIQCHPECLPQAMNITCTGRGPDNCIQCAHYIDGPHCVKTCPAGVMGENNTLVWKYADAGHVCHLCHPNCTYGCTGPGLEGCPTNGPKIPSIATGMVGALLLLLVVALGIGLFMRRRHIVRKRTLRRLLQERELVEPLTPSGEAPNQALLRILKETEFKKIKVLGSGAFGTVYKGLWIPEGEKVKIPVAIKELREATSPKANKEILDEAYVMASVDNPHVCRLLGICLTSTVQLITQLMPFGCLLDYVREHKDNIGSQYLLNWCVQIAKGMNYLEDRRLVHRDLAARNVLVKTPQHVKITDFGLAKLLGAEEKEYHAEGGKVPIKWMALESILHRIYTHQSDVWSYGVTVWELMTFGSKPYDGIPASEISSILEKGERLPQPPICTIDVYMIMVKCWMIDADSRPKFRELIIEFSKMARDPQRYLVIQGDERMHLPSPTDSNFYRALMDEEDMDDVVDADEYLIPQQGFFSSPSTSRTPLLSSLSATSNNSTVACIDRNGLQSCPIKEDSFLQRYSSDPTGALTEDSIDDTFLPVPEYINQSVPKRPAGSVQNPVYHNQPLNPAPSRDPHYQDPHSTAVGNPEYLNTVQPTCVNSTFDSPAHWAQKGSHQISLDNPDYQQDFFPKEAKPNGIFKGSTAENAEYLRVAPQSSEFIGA

Row | SMILES | residual activity [1] [%] | residual activity [2] [%] | residual activity [3] [%] | residual activity [4] [%] | residual activity [5] [%] | residual activity [6] [%] | residual activity [7] [%] | residual activity [8] [%] | residual activity [9] [%] | residual activity [10] [%] | residual activity [11] [%] | residual activity [12] [%] | residual activity [13] [%] | residual activity [14] [%] | residual activity [15] [%] | residual activity [16] [%] | residual activity [17] [%] | residual activity [18] [%] | residual activity [19] [%] | residual activity [20] [%]
1 | N#C/C(=C(\N)Sc1ccc(N)cc1)c1ccccc1C(F)(F)F | 78 | 98 | 103 | 102 | 99 | 91 | 108 | 95 | 85 | 96 | 118 | 105 | 95 | 94 | 82 | 98 | 111 | 96 | – | –
2 | COc1ccc(OC)c2c(=S)c3ccccc3[nH]c12 | 93 | 106 | 95 | 101 | 67 | 99 | 103 | 120 | 87 | 94 | 97 | 90 | 66 | 113 | 88 | 96 | 101 | 90 | – | –
3 | O=[N+]([O-])c1ccc(-c2nc(-c3ccc(F)cc3)c(-c3ccncc3)[nH]2)cc1 | 65 | 108 | 101 | 117 | 111 | 77 | 52 | 96 | 93 | 116 | 104 | 100 | 91 | 83 | 92 | 89 | 97 | 99 | 87 | 95
4 | C[C@@H](N)[C@H]1CC[C@H](C(=O)Nc2ccncc2)CC1 | 104 | 88 | 85 | 110 | 87 | 108 | 105 | 95 | 95 | 70 | 67 | 101 | 91 | 101 | 96 | 96 | 98 | 103 | – | –
